From the supplement of paper PMC11732987, “Enantioselective OTUD7B fragment discovery through chemoproteomics screening and high-throughput optimisation” (Communications Chemistry, 2025)

What was measured:
Assay in all cases: log2 ratio of Biotin-Ahx-Ub-VS probe labelling (fragment/DMSO); higher = less target engagement (more negative = stronger competition), active = hit call of the paper (q ≤ 0.05, log2 ratio ≤ -1)
Settings in all cases: compound concentration: 200 uM; treatment time: 3 h
[1] = target: T1, USP42 (UniProt Q9H9J4)
T1 sequence (whole entry): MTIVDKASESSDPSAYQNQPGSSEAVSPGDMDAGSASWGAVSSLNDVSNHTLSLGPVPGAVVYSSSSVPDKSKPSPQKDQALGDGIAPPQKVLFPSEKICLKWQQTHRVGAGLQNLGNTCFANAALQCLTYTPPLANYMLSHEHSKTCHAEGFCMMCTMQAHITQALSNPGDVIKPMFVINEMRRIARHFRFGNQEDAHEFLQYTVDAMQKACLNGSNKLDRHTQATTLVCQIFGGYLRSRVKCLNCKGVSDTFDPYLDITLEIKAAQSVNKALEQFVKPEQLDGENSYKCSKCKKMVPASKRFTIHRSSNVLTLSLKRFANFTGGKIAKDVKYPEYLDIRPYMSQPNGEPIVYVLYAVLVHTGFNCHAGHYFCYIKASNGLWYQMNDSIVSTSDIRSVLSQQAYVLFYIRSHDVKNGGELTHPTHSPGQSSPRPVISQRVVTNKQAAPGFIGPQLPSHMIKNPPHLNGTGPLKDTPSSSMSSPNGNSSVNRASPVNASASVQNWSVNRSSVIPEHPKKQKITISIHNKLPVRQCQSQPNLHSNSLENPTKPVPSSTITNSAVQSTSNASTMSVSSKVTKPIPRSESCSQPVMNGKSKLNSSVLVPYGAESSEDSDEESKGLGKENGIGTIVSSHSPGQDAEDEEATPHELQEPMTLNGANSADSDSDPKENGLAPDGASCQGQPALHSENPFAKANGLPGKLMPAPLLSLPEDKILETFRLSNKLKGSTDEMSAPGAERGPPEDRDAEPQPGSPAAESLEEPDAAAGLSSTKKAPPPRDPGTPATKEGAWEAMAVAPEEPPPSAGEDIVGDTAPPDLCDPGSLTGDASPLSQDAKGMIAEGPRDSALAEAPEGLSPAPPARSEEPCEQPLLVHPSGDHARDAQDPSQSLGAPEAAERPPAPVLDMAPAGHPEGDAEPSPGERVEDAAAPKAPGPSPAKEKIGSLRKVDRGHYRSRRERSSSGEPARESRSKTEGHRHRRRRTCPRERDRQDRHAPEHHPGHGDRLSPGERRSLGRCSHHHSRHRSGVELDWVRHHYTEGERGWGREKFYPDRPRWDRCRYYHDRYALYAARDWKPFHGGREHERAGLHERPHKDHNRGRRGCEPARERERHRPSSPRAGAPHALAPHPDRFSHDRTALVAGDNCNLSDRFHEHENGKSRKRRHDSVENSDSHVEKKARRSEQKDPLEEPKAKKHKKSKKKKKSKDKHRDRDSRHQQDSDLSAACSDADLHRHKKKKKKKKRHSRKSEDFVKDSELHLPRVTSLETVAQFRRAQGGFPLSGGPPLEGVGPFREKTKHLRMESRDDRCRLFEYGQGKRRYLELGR
Summary of the method: (§1)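 Each value is an average log2 ratio of fragment to vehicle, tested by unpaired t-test. The underlying Spectronaut label-free quantities were global-median-normalised, and only proteins with ≥2 unique peptides were included. Triplicate HEK293T lysate samples (495 µg) were exposed to fragment at 200 µM or vehicle for 3 h, then to Biotin-Ahx-Ub-VS at 0.5 µM final for 1 h, before NeutrAvidin enrichment of labelled DUBs, LysC and trypsin digestion, and diaPASEF LC-MS/MS.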

[2] = target: USP46 (UniProt P62068)
Sequence of USP46 (P62068 whole entry): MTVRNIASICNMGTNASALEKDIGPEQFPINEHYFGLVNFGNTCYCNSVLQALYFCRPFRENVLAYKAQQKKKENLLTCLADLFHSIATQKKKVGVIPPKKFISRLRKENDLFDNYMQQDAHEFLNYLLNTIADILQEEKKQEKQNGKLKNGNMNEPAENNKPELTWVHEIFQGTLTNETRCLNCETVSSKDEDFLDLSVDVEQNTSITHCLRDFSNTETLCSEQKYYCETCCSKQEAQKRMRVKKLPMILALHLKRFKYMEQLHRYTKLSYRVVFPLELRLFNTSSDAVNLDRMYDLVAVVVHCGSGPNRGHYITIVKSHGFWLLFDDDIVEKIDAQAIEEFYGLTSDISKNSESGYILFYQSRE
Summary of the method: as §1

[3] = target: T2, USP47 (UniProt Q96K76)
T2 sequence (whole entry): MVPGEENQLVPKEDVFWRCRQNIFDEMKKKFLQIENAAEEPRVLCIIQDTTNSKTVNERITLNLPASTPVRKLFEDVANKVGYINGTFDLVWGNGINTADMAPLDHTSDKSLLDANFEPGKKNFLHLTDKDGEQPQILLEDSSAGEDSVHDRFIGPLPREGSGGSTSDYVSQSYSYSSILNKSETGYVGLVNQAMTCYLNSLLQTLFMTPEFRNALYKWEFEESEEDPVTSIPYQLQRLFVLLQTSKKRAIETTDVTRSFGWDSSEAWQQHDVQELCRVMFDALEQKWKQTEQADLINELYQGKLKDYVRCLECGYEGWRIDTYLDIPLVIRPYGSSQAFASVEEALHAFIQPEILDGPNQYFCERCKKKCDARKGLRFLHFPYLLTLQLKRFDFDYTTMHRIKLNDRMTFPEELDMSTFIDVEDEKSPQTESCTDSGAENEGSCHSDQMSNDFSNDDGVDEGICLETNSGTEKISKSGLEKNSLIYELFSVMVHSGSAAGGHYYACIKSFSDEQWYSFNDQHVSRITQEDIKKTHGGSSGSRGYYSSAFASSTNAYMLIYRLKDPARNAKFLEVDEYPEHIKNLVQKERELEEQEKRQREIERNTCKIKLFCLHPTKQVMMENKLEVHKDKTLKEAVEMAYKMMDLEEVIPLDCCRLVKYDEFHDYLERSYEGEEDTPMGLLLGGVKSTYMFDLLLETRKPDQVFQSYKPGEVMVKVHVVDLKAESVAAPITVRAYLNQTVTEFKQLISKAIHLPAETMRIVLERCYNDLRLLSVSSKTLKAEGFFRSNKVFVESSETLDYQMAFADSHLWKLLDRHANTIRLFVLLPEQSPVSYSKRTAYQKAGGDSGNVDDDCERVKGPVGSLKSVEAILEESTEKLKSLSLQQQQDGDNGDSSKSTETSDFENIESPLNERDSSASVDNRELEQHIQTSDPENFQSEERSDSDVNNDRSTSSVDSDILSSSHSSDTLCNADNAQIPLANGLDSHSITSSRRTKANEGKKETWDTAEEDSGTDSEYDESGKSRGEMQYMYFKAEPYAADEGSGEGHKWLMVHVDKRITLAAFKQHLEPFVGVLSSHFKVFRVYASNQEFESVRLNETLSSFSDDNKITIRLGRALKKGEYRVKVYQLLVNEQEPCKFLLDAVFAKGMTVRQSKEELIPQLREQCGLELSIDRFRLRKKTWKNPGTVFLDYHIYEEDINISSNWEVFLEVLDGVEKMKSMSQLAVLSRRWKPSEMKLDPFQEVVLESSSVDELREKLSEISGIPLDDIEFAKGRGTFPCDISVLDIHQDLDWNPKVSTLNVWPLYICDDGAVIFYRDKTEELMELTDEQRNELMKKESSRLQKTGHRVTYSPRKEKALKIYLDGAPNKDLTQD
Summary of the method: as §1

[4] = target: T3, USP48 (UniProt Q86UV5)
T3 sequence (whole entry): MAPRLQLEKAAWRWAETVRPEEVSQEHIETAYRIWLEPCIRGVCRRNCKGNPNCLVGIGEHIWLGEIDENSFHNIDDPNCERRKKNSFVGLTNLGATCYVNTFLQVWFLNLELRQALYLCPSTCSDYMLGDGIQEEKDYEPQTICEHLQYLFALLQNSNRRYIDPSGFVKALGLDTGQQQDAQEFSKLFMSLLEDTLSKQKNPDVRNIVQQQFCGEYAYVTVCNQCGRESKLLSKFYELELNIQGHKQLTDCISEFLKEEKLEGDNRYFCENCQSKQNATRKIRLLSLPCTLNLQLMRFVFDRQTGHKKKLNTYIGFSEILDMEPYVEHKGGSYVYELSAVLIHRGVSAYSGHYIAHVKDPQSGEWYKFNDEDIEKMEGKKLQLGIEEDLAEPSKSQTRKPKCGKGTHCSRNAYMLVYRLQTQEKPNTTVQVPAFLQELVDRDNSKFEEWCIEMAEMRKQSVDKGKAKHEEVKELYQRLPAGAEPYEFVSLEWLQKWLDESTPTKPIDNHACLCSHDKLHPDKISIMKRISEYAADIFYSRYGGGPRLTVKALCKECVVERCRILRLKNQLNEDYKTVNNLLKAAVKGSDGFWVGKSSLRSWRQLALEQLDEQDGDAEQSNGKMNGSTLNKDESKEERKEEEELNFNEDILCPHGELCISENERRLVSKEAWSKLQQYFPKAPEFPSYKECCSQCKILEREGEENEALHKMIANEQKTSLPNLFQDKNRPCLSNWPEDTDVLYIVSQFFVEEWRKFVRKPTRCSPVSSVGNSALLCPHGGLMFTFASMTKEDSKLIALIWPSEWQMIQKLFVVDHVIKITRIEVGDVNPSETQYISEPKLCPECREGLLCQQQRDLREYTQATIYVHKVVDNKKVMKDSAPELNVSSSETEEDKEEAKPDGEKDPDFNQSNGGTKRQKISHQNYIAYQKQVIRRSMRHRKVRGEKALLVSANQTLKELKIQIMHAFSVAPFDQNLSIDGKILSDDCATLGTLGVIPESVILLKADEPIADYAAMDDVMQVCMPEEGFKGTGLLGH
Summary of the method: as §1

[5] = target: T4, USP5 (UniProt P45974)
T4 sequence (whole entry): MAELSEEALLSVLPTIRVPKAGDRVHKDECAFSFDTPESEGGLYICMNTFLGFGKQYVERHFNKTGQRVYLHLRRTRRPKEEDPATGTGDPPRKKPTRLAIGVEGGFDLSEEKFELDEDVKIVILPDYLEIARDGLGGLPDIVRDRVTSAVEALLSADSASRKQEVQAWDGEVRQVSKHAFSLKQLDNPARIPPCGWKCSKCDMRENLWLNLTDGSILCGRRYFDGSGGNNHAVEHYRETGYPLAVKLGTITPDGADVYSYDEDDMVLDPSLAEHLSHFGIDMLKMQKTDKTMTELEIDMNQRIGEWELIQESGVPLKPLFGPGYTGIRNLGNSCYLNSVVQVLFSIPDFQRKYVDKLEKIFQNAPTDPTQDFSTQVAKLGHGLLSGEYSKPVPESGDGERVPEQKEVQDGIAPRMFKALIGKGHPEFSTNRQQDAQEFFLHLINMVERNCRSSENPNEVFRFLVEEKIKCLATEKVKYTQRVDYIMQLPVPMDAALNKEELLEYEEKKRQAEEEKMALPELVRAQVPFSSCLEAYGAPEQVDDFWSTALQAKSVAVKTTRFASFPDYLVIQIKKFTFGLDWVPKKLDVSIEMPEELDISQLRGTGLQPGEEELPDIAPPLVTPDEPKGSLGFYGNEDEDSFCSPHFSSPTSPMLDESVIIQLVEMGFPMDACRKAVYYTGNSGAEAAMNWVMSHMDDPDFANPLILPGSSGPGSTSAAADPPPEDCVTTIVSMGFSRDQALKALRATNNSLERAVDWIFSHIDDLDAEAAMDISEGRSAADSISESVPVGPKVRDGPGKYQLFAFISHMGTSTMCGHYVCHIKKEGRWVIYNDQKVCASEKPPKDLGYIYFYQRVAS
Summary of the method: as §1

[6] = target: USP54 (UniProt Q70EL1)
Summary of the method: as §1

[7] = target: USP7 (UniProt Q93009)
Sequence of USP7 (Q93009 whole entry, looked up): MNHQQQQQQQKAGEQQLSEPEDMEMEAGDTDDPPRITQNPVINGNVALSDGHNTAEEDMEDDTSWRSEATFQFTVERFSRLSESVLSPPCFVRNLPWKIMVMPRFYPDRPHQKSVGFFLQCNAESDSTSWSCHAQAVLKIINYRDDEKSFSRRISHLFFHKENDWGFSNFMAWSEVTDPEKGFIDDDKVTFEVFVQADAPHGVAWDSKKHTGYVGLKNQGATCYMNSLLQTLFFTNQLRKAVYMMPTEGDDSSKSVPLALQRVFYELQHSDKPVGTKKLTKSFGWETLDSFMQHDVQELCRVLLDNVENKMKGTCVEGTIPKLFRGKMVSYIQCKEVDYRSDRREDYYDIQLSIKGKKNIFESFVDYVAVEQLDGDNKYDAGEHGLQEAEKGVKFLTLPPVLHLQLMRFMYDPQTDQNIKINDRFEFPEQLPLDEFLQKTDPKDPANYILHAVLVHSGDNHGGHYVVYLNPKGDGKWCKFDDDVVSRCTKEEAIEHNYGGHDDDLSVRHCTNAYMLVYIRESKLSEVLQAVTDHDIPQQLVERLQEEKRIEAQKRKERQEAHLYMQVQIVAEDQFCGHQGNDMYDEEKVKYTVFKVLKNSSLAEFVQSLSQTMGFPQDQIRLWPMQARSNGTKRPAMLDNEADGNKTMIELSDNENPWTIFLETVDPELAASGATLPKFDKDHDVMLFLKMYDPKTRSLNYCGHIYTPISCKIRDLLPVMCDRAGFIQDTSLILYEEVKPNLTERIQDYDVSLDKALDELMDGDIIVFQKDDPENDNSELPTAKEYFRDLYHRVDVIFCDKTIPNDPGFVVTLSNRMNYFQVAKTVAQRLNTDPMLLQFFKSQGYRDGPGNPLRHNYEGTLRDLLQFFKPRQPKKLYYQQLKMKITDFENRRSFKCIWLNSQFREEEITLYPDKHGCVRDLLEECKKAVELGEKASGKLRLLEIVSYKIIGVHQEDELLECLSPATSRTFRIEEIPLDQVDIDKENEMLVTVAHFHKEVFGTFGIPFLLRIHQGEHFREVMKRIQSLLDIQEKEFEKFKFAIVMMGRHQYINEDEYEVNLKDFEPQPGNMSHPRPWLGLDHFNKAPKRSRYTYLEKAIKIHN
Summary of the method: as §1

[8] = target: T5, USP8 (UniProt P40818)
T5 sequence (whole entry): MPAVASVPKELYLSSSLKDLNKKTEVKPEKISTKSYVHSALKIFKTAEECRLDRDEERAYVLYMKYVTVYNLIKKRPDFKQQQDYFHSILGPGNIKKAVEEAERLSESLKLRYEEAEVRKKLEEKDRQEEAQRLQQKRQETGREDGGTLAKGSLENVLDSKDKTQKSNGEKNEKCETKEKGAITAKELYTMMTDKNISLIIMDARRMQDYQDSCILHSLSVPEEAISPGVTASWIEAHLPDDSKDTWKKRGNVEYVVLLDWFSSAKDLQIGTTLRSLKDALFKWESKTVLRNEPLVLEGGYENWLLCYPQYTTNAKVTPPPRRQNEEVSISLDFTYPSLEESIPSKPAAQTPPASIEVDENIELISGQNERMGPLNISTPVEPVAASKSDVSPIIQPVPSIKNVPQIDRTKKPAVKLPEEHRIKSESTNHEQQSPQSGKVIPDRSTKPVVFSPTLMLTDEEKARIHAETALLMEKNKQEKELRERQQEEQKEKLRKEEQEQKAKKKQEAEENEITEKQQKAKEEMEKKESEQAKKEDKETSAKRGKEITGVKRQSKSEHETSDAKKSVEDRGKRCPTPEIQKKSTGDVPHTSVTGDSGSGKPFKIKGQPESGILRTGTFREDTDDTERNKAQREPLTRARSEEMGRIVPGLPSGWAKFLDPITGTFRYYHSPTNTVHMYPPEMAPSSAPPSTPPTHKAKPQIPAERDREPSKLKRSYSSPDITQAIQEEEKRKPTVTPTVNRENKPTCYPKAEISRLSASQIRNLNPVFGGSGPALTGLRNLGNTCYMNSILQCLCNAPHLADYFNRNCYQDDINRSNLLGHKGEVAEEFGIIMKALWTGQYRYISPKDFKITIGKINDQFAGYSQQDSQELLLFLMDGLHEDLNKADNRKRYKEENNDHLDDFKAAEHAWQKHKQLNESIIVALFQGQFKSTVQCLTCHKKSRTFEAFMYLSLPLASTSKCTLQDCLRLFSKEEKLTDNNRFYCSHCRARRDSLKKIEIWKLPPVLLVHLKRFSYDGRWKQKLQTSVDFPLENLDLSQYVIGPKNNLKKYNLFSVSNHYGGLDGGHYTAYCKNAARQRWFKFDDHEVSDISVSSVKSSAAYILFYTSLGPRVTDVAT
Summary of the method: as §1

[9] = target: USP9X (UniProt Q93008)
Sequence of USP9X (Q93008 whole entry): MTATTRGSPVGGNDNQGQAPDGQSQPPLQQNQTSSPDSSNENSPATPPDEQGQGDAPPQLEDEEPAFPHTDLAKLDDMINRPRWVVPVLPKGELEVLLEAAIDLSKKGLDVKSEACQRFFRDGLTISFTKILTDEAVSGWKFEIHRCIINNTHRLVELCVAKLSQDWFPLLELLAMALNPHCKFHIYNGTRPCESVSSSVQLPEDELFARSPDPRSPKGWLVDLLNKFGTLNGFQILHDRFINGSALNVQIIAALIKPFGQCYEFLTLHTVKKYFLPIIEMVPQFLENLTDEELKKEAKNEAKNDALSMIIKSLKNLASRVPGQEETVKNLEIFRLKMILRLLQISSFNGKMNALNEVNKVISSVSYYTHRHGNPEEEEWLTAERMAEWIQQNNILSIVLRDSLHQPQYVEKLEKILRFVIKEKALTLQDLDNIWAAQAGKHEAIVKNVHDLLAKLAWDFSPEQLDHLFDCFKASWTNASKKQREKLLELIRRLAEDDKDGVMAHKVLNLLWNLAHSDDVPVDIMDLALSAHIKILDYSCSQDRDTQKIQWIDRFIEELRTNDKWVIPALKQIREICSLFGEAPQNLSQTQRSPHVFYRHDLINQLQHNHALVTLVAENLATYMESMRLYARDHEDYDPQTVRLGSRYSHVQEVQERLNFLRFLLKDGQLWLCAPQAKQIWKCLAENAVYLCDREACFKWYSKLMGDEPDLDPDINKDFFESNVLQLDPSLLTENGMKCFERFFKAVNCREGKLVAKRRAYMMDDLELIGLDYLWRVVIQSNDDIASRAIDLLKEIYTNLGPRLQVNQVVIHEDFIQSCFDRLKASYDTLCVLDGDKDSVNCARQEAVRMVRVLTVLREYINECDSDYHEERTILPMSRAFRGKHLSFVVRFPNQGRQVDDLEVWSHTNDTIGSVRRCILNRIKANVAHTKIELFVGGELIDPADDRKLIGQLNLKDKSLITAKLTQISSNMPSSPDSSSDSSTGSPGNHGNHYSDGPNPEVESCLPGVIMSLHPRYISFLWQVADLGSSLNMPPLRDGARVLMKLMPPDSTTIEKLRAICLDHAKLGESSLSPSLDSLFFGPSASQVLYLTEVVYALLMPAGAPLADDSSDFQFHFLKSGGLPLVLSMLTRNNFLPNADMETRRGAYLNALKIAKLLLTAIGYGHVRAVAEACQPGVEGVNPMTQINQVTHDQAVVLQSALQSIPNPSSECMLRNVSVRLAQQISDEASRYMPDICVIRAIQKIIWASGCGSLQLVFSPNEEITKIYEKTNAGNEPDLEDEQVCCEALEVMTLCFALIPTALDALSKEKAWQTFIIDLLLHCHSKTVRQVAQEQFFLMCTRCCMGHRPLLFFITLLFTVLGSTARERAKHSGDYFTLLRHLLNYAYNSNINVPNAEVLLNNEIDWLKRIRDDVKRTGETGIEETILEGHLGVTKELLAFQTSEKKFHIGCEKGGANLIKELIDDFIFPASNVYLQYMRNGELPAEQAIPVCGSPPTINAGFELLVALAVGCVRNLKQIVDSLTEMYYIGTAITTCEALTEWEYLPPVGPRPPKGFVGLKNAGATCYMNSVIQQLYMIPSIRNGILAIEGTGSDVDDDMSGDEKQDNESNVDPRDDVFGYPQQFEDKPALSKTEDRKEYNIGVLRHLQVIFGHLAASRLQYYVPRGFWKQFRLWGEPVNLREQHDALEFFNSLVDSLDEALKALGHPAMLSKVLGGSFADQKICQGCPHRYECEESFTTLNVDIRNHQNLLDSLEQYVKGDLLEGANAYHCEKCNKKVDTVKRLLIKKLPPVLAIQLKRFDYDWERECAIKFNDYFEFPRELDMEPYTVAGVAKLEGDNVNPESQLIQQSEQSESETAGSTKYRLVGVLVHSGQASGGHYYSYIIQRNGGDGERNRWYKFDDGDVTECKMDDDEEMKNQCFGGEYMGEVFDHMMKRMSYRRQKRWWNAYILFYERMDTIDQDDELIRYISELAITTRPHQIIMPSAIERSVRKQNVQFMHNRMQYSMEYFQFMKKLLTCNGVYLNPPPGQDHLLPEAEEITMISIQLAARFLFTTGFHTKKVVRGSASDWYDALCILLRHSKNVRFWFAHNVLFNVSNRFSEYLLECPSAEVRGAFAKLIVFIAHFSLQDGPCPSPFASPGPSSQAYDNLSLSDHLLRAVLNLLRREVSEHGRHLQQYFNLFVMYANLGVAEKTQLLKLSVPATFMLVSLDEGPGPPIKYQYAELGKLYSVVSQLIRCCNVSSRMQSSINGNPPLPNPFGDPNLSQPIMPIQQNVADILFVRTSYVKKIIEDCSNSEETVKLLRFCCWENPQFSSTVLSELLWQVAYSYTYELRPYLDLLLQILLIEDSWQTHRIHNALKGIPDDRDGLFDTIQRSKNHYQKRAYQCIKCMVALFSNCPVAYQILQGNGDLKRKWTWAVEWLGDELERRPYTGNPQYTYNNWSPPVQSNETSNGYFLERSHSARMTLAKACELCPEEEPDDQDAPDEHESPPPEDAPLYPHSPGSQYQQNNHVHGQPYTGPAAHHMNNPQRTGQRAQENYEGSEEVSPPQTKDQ
Summary of the method: as §1

[10] = target: UniProt O00487
Sequence of UniProt O00487 (O00487 whole entry): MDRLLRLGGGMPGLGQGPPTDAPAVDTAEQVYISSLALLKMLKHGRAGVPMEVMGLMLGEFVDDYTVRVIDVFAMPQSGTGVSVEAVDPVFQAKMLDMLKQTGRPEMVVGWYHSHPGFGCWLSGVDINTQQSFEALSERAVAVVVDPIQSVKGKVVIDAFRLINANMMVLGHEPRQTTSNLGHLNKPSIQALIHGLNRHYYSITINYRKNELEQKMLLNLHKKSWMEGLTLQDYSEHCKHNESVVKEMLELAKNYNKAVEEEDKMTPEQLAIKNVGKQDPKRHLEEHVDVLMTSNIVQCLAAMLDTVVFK
Summary of the method: as §1

Measured: log2 ratio of Biotin-Ahx-Ub-VS probe labelling

CC(c1ccccc1)N(C)C(=O)CCl (stereo not given)
inactive: [1] -0.0241 | [2] -0.161 | [3] 0.0295 | [4] -0.407 | [5] 0.359 | [6] 0.0889 | [7] -0.735 | [8] -0.0666 | [9] -0.115 | [10] -0.0533
